Structures are written as SMILES. “And” between values parts separate entries of the source, which are not always exact repeats. Equal entries are not always repeated. Records with an inconclusive call do not appear. For part of these data: Measured potencies and affinities stand elsewhere. The source made the active and inactive calls. Unless noted, no rule for the calls is given here.

The conditions of experiment [1]: Ebola virus entry assay, green fluorescence channel.
The conditions of experiment [2]: Ebola virus entry assay, green channel fluorescence.
The conditions of experiment [3]: Ebola virus entry assay, reporter ratio channel; AC50: Channel type: primary unless noted; outcome: Channel type: primary unless noted.
Experiment [4] in a line: qHTS Assay for Identifying Gametocytocidal Compounds (AID 743244; active = well fitted curve in the direction sought with a large enough effect; an effect the other way counts as inactive or inconclusive;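 also: % is scaled to controls: 0 for no effect and ±100 for the full control effect; actives lower the fluorescent signal which means gametocytes are killed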). Particulars: P. falciparum 3D7 stage III-V gametocytes, alamarBlue, 72 h; max response: stronger effect = lower value. The method, boiled down:
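P. falciparum 3D7 stage III–V gametocytes (20,000 cells/well) were exposed to compounds for 72 h at 37 °C, 5% CO2. AlamarBlue was then added for 24 h; decreased resorufin fluorescence (Ex 525/Em 598 nm) indicated loss of viability.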
A general note: qHTS replaces the single test concentration by a dilution series.

A short description of experiment [5]: qHTS assay for cell viability of HEK293 cells (AID 743288; active = well fitted curve in the direction sought with a large enough effect; an effect the other way counts as inactive or inconclusive; also: % is scaled to controls: 0 for no effect and ±100 for the full control effect; nearly all actives have a fitted effect of over 50% in size). Particulars: ATP luminescence (CellTiter-Glo), 18 h, stronger effect = lower value. The gist of the method: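 Total intracellular ATP, measured with a luciferase-coupled reagent, indicates the number of viable HEK293 cells. Exposure to test chemicals lasts 18 h at 37 C in 1,536-well format at 2,000 cells/well.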

A short description of experiment [6]: qHTS assay for cell viability of the p53RE-bla HCT-116 cell line (AID 743292; active = well fitted curve in the direction sought with a large enough effect; an effect the other way counts as inactive or inconclusive; also: % is scaled to controls: 0 for no effect and ±100 for the full control effect; nearly all actives have a fitted effect of over 55% in size). Particulars: p53RE-bla HCT-116 viability, ATP luminescence, 16 h; series mostly up to 95 µM. The gist of the method: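 After plating at 4,000 cells per well and a 5 h rest at 37 C, HCT-116 cells carrying p53RE-bla received test chemicals in DMSO. Sixteen hours later at 37 C, CellTiter-Glo was added and luminescence recorded following 30 min at room temperature.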

The nature of experiment [7]: qHTS profiling of the MIPE4 collection as inhibitors of Plasmodium falciparum (3D7) proliferation (AID 743344).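 Also: scaled between DMSO vehicle wells and 0.29 µM artemisinin as full inhibition.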 Particulars: P. falciparum 3D7 in erythrocytes, SYBR Green DNA fluorescence, 72 h; at 28.5 µM (top of the series) unless noted. The gist of the method: (§1)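 Erythrocytes infected with P. falciparum (0.3% parasitemia, 2.5% hematocrit) incubated with compounds 72 h at 37 C, 5% CO2. Lysis with saponin/Triton buffer containing SYBR Green I, overnight at room temperature in the dark; DNA fluorescence (485/535 nm) normalised to 0.29 uM artemisinin and DMSO.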

A short description of experiment [8]: qHTS profiling of the MIPE4 collection as inhibitors of Plasmodium falciparum (DD2) proliferation (AID 743345). Particulars: P. falciparum Dd2 in erythrocytes, SYBR Green DNA, 72 h; at 28.5 µM (top of the series) unless noted. The method, boiled down:
as §1

Experiment [9] can be described thus: qHTS profiling of the MIPE4 collection as inhibitors of Plasmodium falciparum (DD2) proliferation (Rep 2) (AID 743346). The following applies: P. falciparum Dd2 in erythrocytes, SYBR Green DNA, 72 h; at 28.5 µM (top of the series) unless noted. The gist of the method: as §1
Experiment [10] in a line: qHTS profiling of the MIPE4 collection as inhibitors of Plasmodium falciparum (HB3) proliferation (AID 743347).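 Also: plate controls were DMSO vehicle wells for no effect and artemisinin wells for full effect.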 Particulars: P. falciparum HB3 in erythrocytes, SYBR Green DNA, 72 h; at 28.5 µM (top of the series) unless noted. The method, boiled down:
as §1
For efficacy in this document: 0% is about no effect.

In the case of `CCS(=O)(=O)c1ccc(OC)c(C(=O)OC)c1`, the efficacy in experiment [1] was 18.9% (inactive). Further, the outcome in [2] and in experiment [3] was inactive.

`CC1(COc2ccc(CC3SC(=O)NC3=O)cc2)CCCCC1` (stereo not drawn): in [1], the efficacy is -16.4% (inactive). The outcome in experiment [2] and in [3] was inactive.

Turning to `CNC[C@H](O)c1cccc(O)c1`, the efficacy in [1] was -23.9% (inactive). For the same compound, the compound was called inactive in experiment [2] and in [3].

As to `CC(=O)OCC(COC(C)=O)OC(C)=O`, the efficacy in experiment [1] is 12.7% (inactive). The compound was classed as inactive in [2] and in experiment [3].

As for `O=C(O)CCCCC(=O)O`, in experiment [1], the efficacy is -12.4% (inactive). Also, the call in experiment [2] and in experiment [3] was inactive.

As to `OC1(c2ccc(Cl)cc2)CCNCC1`, the efficacy in experiment [1] is 19.8% (inactive). For the same compound, the outcome in experiment [2] and in experiment [3] was inactive.

Take `CCN(CC)CCNC(=O)c1cc(S(C)(=O)=O)ccc1OC`: the efficacy in experiment [1] is -10.9% (inactive). Also, the compound was classed as inactive in experiment [2] and in experiment [3].

For the compound `O=C(O)CNC(=O)c1ccccc1`, in [1], the efficacy was -32.2% (inactive). The call in [2] and in experiment [3] was inactive.

On to `CCCc1c2oc(C(=O)O)cc(=O)c2cc2c(=O)cc(C(=O)O)n(CC)c12`, for which the efficacy in [1] is 16% (inactive). The call in [2] and in experiment [3] was inactive.

Take `CO[C@@]1(NC(=O)CSCC#N)C(=O)N2C(C(=O)O)=C(CSc3nnnn3C)CS[C@@H]21`: in experiment [1], the efficacy is -13.7% (inactive). Moreover, the compound was classed as inactive in experiment [2] and in experiment [3].

As to `CC(=O)N[C@@H](CC(C)C)C(=O)O`, in experiment [1], the efficacy is -14.4% (inactive). The compound was classed as inactive in experiment [2] and in experiment [3].

Consider `O=C(c1ccccc1)c1ccccc1`, for which the efficacy in [1] is 10.2% (inactive). For the same compound, the result in experiment [2] and in experiment [3] was inactive.

As to `O=C(O)c1ccc(=O)[nH]c1`, the efficacy in experiment [1] was -14.8% (inactive). Besides, the compound was classed as inactive in [2] and in experiment [3].

Regarding `CC(=O)N(c1onc(C)c1C)S(=O)(=O)c1ccc(N)cc1`, the efficacy in experiment [1] was -8.94% (inactive). The call in [2] and in experiment [3] was inactive.

For the compound `CCCC(O)C(CC)CO` (stereo not drawn), the efficacy in [1] is 14.1% (inactive). The result in experiment [2] and in experiment [3] was inactive.

On to `Cc1coc2ccccc2c1=O`, for which, in experiment [1], the efficacy is -25.1% (inactive). Also, the outcome in experiment [2] and in experiment [3] was inactive.

For the compound `C[C@]12CCC(=O)C=C1CC[C@@H]1[C@@H]2[C@@H](O)C[C@@]2(C)[C@H]1CC[C@]2(O)C(=O)COC(=O)CCC(=O)O`, the efficacy in [1] was -14% (inactive). The call in experiment [2] and in experiment [3] was inactive.

On to `CC(C)=CCC[C@@](C)(O)[C@H]1CC=C(C)CC1`, for which the efficacy in experiment [1] is -15.6% (inactive). Also, the outcome in experiment [2] and in experiment [3] was inactive.

On to `COc1ccc(/C=N/NC(=O)c2ccncc2)cc1OC`, for which, in experiment [1], the efficacy was 14.8% (inactive). Further, the compound was called inactive in experiment [2] and in experiment [3].

As to `O=C(N/N=C/c1ccc([N+](=O)[O-])o1)c1ccc(O)cc1`, in experiment [1], the efficacy is 14.6% (inactive). The outcome in experiment [2] and in [3] was inactive.

Regarding `CC(C)COC(=O)c1ccc(N)cc1`, in experiment [1], the efficacy is 8.42% (inactive). The result in experiment [2] and in experiment [3] was inactive.

With `CC(=O)SCC(CC(=O)c1ccc(C)cc1)C(=O)O` (stereo not drawn), the efficacy in [1] is 17.3% (inactive). Besides, the compound was classed as inactive in experiment [2] and in [3].

For the compound `Nc1ccc(S(=O)(=O)Nc2ccccn2)cc1`, the efficacy in [1] was -13.9% (inactive). The compound was called inactive in experiment [2] and in experiment [3].

Take `COc1cc(O)cc(O)c1`: in [1], the efficacy is 16.6% (inactive). Further, the outcome in experiment [2] and in experiment [3] was inactive.

In the case of `NCC(=O)CCC(=O)O`, the efficacy in [1] was -14.6% (inactive). Besides, the result in [2] and in [3] was inactive.

For `NCCNCCNCCN`, the efficacy in [1] was 15% (inactive). Also, the compound was called inactive in experiment [2] and in experiment [3].

As for `CC(=O)OC(C)OC(=O)C(C)c1ccc(-c2ccccc2)c(F)c1` (stereo not drawn), in experiment [1], the efficacy was -16.8% (inactive). Moreover, the compound was classed as inactive in [2] and in experiment [3].

With `Nc1ccc(C(=O)OCC(O)CO)cc1` (stereo not drawn), the efficacy in experiment [1] is 18.5% (inactive). The compound was called inactive in experiment [2] and in [3].

On to `O=C(O)c1ccccc1S`, for which the max response in experiment [4] was 58.9% (inactive). In experiment [1], the efficacy is 16.8% (inactive). Further, the result in experiment [2] and in experiment [3] was inactive.

`O=C(O)/C=C\C(=O)O`: the max response in experiment [4] is 2.8% (inactive). Besides, in [1], the efficacy was 12.7% (inactive). Besides, the outcome in experiment [2] and in experiment [3] was inactive.

Turning to `CC(C)(C)NCC(O)COc1cccc2c1C[C@H](O)[C@H](O)C2` (stereo partly drawn), in experiment [1], the efficacy is 21.3% (inactive). Moreover, the result in experiment [2] and in experiment [3] was inactive.

As to `NC(=O)CS(=O)C(c1ccccc1)c1ccccc1` (stereo not drawn), the max response in experiment [4] was -2.53% (inactive). In addition, in experiment [1], the efficacy is -20.1% (inactive). The call in [2] and in experiment [3] was inactive.

For the compound `O=C1c2ccccc2C(=O)c2ccccc21`, the results for the max response in experiment [4] and in experiment [5] were -6.63% (inactive) and -16.3% (inactive), respectively. Moreover, the Potency entry in [6] was “inactive”. Also, the efficacy in experiment [1] was 11.2% (inactive). For the same compound, the result in experiment [2] and in experiment [3] was inactive.

Turning to `O=[N+]([O-])O[C@H]1CO[C@H]2[C@@H]1OC[C@H]2O[N+](=O)[O-]`, in [4], the max response was 30.8% (inactive). Moreover, in [1], the efficacy is -25.2% (inactive). Further, the call in [2] and in experiment [3] was inactive.

Turning to `Oc1ccc(Cl)cc1`, the max response in [4] is -8.53% (inactive); in experiment [5] it was -5.89% (inactive). Further, the Potency result in [6] was “inactive”. Further, the efficacy in [1] is -35.6% (inactive). Moreover, the compound was classed as inactive in experiment [2] and in [3].

On to `Cc1ccc(C(=O)C(=O)O)cc1C`, for which the efficacy in experiment [1] is -11.1% (inactive). Further, the outcome in experiment [2] and in experiment [3] was inactive.

Regarding `CCCCC(CC)CN1CN(CC(CC)CCCC)CC(C)(N)C1` (stereo not drawn), the efficacy in experiment [1] was -31.6% (inactive). The outcome in experiment [3] was inactive.

Take `CC(C)c1c(CN(C)C(C)Cc2ccccc2)n(C)n(-c2ccccc2)c1=O` (stereo not drawn): the max response in [4] is 12.8% (inactive). In addition, the efficacy in experiment [1] is -15% (inactive). Besides, the outcome in [2] and in experiment [3] was inactive.

Take `O=C1c2ccccc2C(=O)C1C(=O)C(c1ccccc1)c1ccccc1`: the figures for the max response in [4] and in experiment [5] were 4.31% (inactive) and -28.7% (inactive), respectively. Further, the Potency entry in [6] was “inactive”. Also, the efficacy in experiment [1] was -17.4% (inactive). In addition, the outcome in experiment [2] and in [3] was inactive.

Consider `CC(=O)CC(c1ccccc1)c1c(O)c2ccccc2oc1=O` (stereo not drawn), for which the max response in experiment [4] is 17.5% (inactive) and 36.1% (inactive). Besides, the parasite growth, % of DMSO control in experiment [7] amounted to 71.1%. The same compound returned a parasite growth remaining, % of DMSO control (lower = more inhibition) in [8] of 93.4%. This compound also gave a parasite growth, % of control (lower = inhibition) in [9] of 69.5%. For the same compound, the growth, % of control in [10] was determined as 84.4%. The efficacy in [1] was -35.3% (inactive). Further, the outcome in experiment [2] and in experiment [3] was inactive.

The values are drawn from PubChem BioAssay (NCATS).
